Screens (PubChem)
GPR32 ag – agonists of human resolvin D1 receptor DRV1 (GPR32); CHO-K1 GPR32 beta-arrestin PathHunter luminescence, 90 min; zero percent set by DMSO-only wells; activation, % at 76.9 µM; actives 2.5% (n = 48,000);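 active means activation of at least 60% and not above a set upper limit, about 1 call in 100 departs from these limits; inconclusive means activation of 40% to 60%, or above that upper limit; inactive means activation under 40%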; further: 0% is about no effect
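Using DMSO wells as EC0, agonist-induced signal was taken as chemiluminescence from beta-Gal reconstituted upon beta-arrestin recruitment to GPR32 in CHO-K1 cells after 90 min compound treatment.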
GALC G270D up – galactocerebrosidase G270D activity enhancement, cell-based; 145M-Twi-hGALC-G270D cells, HMU-beta-Gal fluorescence, 48 h; AID 1159614; Potency, µM (top dose mostly 57.5 µM), hits mostly activators; P54803; actives 0.1% (n = 45,000); further: potency means the concentration at half of the fitted maximal effect; 0% is about no effect; nearly all actives have a fitted effect of over 65% in size
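qHTS, 1536-well; 145M-Twi-hGALC-G270D cells (WT line also made) in DMEM/F12 + 10% FBS; compound incubation on live cells; HMU-β-gal 0.1 mM final, pH 5.2, NaTC; carbonate stop; fluorescence increase = enhanced residual activity.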
NTMT1 inhibitor – NTMT1 methyltransferase inhibition; Q9BV86; Potency, µM (titrated, usually from 114 µM), without a hit: at the top dose activity change, negative = inhibition, hits mostly inhibitors; NTMT1 MTase-Glo SAH luminescence, purified enzyme; actives 2.5% (n = 59,000);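 further: potency means the concentration at half of the fitted maximal effect; plate controls were DMSO vehicle for no effect and no enzyme for full effect; nearly all actives have a fitted effect of over 65% in size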
FH mod – Identification of activators of human fumarate hydratase by quantitative high-throughput screening. FH coupled MDH/diaphorase resazurin fluorescence, 15 min. AID 1347055, 2019. Potency, µM (doses to about 79.9 µM), for the others: at the top dose activity change, negative = inhibition, hits mostly inhibitors. actives 0.22% (n = 54,000); further: potency means the concentration at half of the fitted maximal effect; on the % scale 0 is the no-effect control and ±100 the full control effect; the screen sought activators but most active calls are inhibition curves; nearly all actives have a fitted effect of over 45% in size
Target sequence (P07954 whole entry, looked up): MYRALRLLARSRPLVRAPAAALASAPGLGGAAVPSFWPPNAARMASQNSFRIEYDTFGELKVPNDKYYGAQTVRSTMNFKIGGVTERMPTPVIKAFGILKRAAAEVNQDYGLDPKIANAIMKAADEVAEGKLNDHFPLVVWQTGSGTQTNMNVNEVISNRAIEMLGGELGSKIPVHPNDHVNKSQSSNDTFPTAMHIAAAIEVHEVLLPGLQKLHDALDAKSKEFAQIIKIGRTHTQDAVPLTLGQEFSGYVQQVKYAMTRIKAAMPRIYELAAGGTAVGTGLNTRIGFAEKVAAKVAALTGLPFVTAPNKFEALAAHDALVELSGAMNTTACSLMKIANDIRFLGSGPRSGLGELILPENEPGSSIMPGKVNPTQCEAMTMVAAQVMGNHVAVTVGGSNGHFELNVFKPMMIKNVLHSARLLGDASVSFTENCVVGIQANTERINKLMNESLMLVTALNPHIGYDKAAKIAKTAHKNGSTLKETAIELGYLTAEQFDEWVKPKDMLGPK
HTT-AS promoter – HTT-AS promoter activation; Potency, µM (highest dose often 57.5 µM), for the others: top-dose activity change, positive = activation, actives largely listed as activators; HEK293 HTT-AS promoter firefly luciferase reporter, 24 h; response scale: percent change from vehicle, -100% = no light; actives 0.24% (n = 48,000); further: potency means the concentration at half of the fitted maximal effect; nearly all actives have a fitted effect of over 55% in size
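HEK293 Fluc reporter, 2,500 cells/well, 24 h pre-culture; cpds up to 57.5 uM final, 24 h 37 degrees C; Dual-Glo, 10 min RT; normalized vehicle = 0%, zero RLU = -100%.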
HTT prom inh – inhibits huntingtin promoter activity; HEK293 HTT promoter firefly luciferase reporter, 24 h; Potency, µM (doses to about 57.5 µM), for the others: top-dose activity change, negative = inhibition, actives largely listed as inhibitors; actives 0.93% (n = 48,000); further: potency means the concentration at half of the fitted maximal effect; nearly all actives have a fitted effect of over 50% in size
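Firefly luciferase readout (Dual-Glo, 10 min RT) after 24 h, 37 °C compound exposure (final up to 57.5 uM) of HEK293 reporter cells cultured 24 h beforehand; PTC124 at 50 uM final as control inhibitor; activity scaled vehicle 0%, zero RLU -100%.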
An asterisk follows results filed as active; i = inactive; ? = inconclusive; . = no result given; ! = not confirmed by another sample; [ ] = another dose, or the depositor's remark. The list is not random: actives were taken first. Their share in the collection is about 4.7%. Unless noted, the call rests on the fitted dose curve; in most records, active means well fitted curve in the direction sought with a large enough effect; inconclusive means small, poorly fitted or top-dose-only effect, or another doubt; inactive means no such curve, though single readings can be large; an effect the other way counts as inactive or inconclusive.

SMILES	GPR32 ag	GALC G270D up	NTMT1 inhibitor	FH mod	HTT-AS promoter	HTT prom inh
C=CC1(C)CC(OC(=O)/C(C)=C\COC(C)=O)C(C(=C)C(=O)O)C(O)C1C(=C)CO (stereo not given)	.	.	12%[29.8 µM]	5%[53.3 µM]	.	.
CCCCc1ccc(NC(=O)COc2cccc3c(=O)n(C)ccc23)cc1	60*	i	1%	15%	-42%	?
Cc1nc(-c2ccc(F)cc2)sc1CCNC(=O)c1ccc(C(C)(C)C)cc1	-11	i	19%	?	-27%	?
S=c1ssc2c1CCC2	.	.	?	-1%	.	.
COc1cc(-n2c(=O)c3ccccc3n(Cc3cccc(Cl)c3)c2=O)cc(OC)c1OC	-2	i	89µM*	2%	-28%	-26%
Cc1cc(C)c2c(=O)cc(CSc3nnc(COc4ccccc4C)n3C)[nH]c2c1	25	i	0%	-16%	-11%	-20%
CN(Cc1ccc(C(=O)O)cc1)c1ccc(OCc2c(-c3c(Cl)cccc3Cl)noc2C2CC2)nc1C(F)(F)F	.	.	?	16µM*	.	.
CCCn1ccc2c(OCC(=O)Nc3ccc(OC)c(OC)c3)cccc2c1=O	86*	i	14%	-9%	-41%	-16%
COc1ccc(N2CCN(C(=O)c3cn(CC(C)C)c(=O)c4c3c3ccccc3n4C)CC2)cc1	-28	i	-9%	32µM*	-13%	-19%
COc1ccc(CNC(=O)C(=O)NCC(c2cccnc2)N2CCN(c3ccccc3F)CC2)cc1 (stereo not given)	17	i	6%	-26%	-48%	13µM*
COc1cc(C)c(C(=O)O[C@@H]2[C@H](O)[C@@H](CO)O[C@H]2n2ccc(=O)[nH]c2=O)c(OC)c1	.	.	-14%[29.8 µM]	4%[53.3 µM]	.	.
COc1ccc2c(c1)C=C1Cn3c-2c(C2CCCCC2)c2ccc(cc23)C(=O)NS(=O)(=O)N(C)CCOCCN(C)C1=O	.	.	45µM*	?	.	.
CC(NC(=O)CC(=O)O)c1nc2ccccc2c(=O)[nH]1 (stereo not given)	.	.	11%[57.5 µM]	-2%	.	.
COc1cc2nc(N3CCN(C(=O)C4COc5ccccc5O4)CC3)nc(N)c2cc1OC (stereo not given)	108*!	i	?	?	4%	6%
Cc1nc(-c2ccc(S(=O)(=O)Nc3cc(Cl)ccc3C)cc2)co1	82*	i	-6%	-14%	-21%	-26%
COc1ccc(Cn2c(CO)cnc2SCc2ccccc2C)cc1	-12	i	-3%	-1%	?	61%
CCn1c(=O)cc(SCC(=O)NCCc2ccc(Cl)cc2)c2ccccc21	?	i	-2%	-15%	-17%	-17%
Cc1ccc(C2CC(=O)Nc3cc4c(cc32)OCCO4)cc1Br (stereo not given)	-8	i	0%	?	-41%	25µM*
C=C1/C(=C/C=C2\CCC[C@]3(C)[C@@H]([C@H](C)/C=C/C(=O)C4CC4)CC[C@@H]23)C[C@@H](O)C[C@@H]1O	.	.	-12%[57.5 µM]	-6%	.	.
Cc1cc(C)c(Nc2nn3c(=O)c4cc5c(cc4nc3s2)OCO5)c(C)c1	6	i	45µM*	-8%	-7%	-10%
Cc1ccc(F)c(NC(=O)Nc2ccc3snnc3c2)c1	68*	i	-2%	6%	6%	10%
CCCOC(=O)c1c(C)oc2c1cc(NS(=O)(=O)c1ccc(OCC)cc1)c1ccccc12	0	i	-14%	-10%	-46%	?
CC(C)c1ccccc1-c1nc(NCc2ccc(-c3cccnc3)cc2)c2sccc2n1	.	.	9%	.	.	.
O=C(Nc1ncc(Cc2ccc(C(F)(F)F)cc2)s1)c1ncc(-c2ccccc2)[nH]1	.	.	10%[57.5 µM]	.	.	.
CCOc1ccc(NCc2cccn2-c2nnc(N3CCC(C(=O)NCc4ccc(C)cc4)CC3)s2)cc1	-25	i	2%	-18%	-52%	14µM*
SMILES	GPR32 ag	GALC G270D up	NTMT1 inhibitor	FH mod	HTT-AS promoter	HTT prom inh
CC(C)Cc1ccc(S(=O)(=O)N2CCC(c3ccncc3)CC2)cc1	10	i	?	-8%	-80%	16µM*
Cc1ccc(S(=O)(=O)c2nnn3c2nc(NCc2ccc(F)cc2)c2sccc23)cc1	-15	i	89µM*	-8%	-11%	2%
Nc1nccc(-c2c(-c3ccc(F)cc3)ncn2C2CCN(Cc3ccon3)CC2)n1	.	.	3%	.	.	.
CCCCC(CC)CN=C(N)NC(N)=NCCCCCCN=C(N)NC(N)=NCC(CC)CCCC (stereo not given)	1	i	3.2µM*	-3%[53.3 µM]	-77%	?
NC(=O)c1cccc2cn(-c3ccc(C4CCCNC4)cc3)nc12 (stereo not given)	.	.	-1%[57.5 µM]	6%	.	.
O=C(Nc1cccc(C(F)(F)F)c1)c1cccc(C(=O)Nc2cccc(C(F)(F)F)c2)c1	?	i	21%	11%	-31%	-24%
O=C(NCCc1ccccc1)c1ccc(Cn2c(SCc3ccccc3F)nc3cccnc32)cc1	-23	i	89µM*	-19%	-6%	?
COC(=O)c1ccc(=O)c2nc3/c(=C/O)c(O)cc(=O)c3[nH]c12	.	.	35µM*	-6%	.	.
COc1ccc(NS(=O)(=O)c2ccc(C)cc2)cc1C(=O)Nc1nc(-c2ccccc2)cs1	.	.	18%	.	.	.
CC1(C)NC2N(C1=O)c1ccccc1C2(O)CC(C(=O)O)n1cnc2ccccc2c1=O (stereo not given)	.	.	-3%[29.8 µM]	6%[53.3 µM]	.	.
O=C(Nc1cccnn1)N1CCN(c2nccc(-c3ccc(F)c(F)c3)n2)CC1	.	.	2%	2%[162 µM]	.	.
COc1ccc(Nc2cc(C(=O)NCc3ccccc3)c3ccccc3n2)c(OC)c1	-31	i	-4%	-34%	16%	6%
COCCn1c2c([n+](Cc3cnccn3)c1C)C(=O)c1ccccc1C2=O	.	.	?	22µM*	-94%	?
O=c1c2ccccc2nc2sc(NCc3ccc(Sc4ccccc4)cc3)nn12	.	.	9%	.	.	.
Cc1cc(C)cc(NS(=O)(=O)c2ccc(-n3cccn3)cc2)c1	7	i	-1%	-35%	-35%	?
